According to PubChem BioAssay (EPA / NIEHS):
Activity calls are given as the source filed them. The calls were made as follows: active = hit-call score of the fitted dose curve at least 0.9, where 1 is the maximum; inactive = score below 0.9.

What was measured:
Conditions in all cases: mRNA level, 48 h; actives raise or lower the signal
[1] = read-out: growth arrest and DNA damage 45 (GADD45B), GADD45B (gene 4616); test: LTEA_HepaRG_GADD45B: Life Technologies and Expression Analysis (LTEA) Assay for growth arrest and DNA damage 45 (GADD45B) using HepaRG (AID 2283461)
Outline: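 HepaRG, ~100,000 cells/well, 48 h plating; serum-free induction medium; cpd 100 uM top, half-log x8, 0.5% DMSO, duplicate, 48 h; lysis in RLT, RNA isolation, qRT-PCR; norm ACTB/GAPDH/POLR2A; bidirectional fit vs DMSO.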

[2] = read-out: ABC Transporter (ABCC3), ABCC3 (gene 8714); test: LTEA_HepaRG_ABCC3: Life Technologies and Expression Analysis (LTEA) Assay for ABC Transporter (ABCC3) using HepaRG (AID 2283462)
Outline: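 Human HepaRG, 48 h dosing, 8-pt half-log series from 100 uM, 0.5% DMSO vehicle, duplicates. ABCC3 mRNA by TaqMan qRT-PCR, housekeeping-normalized; bidirectional curve fit vs DMSO.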

[3] = read-out: ABC Transporter (ABCB11), ABCB11 (gene 8647); test: LTEA_HepaRG_ABCB11: Life Technologies and Expression Analysis (LTEA) Assay for ABC Transporter (ABCB11) using HepaRG (AID 2283463)
Outline: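 Differentiated human HepaRG cells were exposed for 48 h in serum-free induction medium to eight half-log concentrations up to 100 uM in 0.5% DMSO. ABCB11 mRNA was quantified by qRT-PCR, normalized to ACTB, GAPDH and POLR2A, and fitted bidirectionally versus DMSO.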

[4] = read-out: ABC Transporter (ABCC2), ABCC2 (gene 1244); test: LTEA_HepaRG_ABCC2: Life Technologies and Expression Analysis (LTEA) Assay for ABC Transporter (ABCC2) using HepaRG (AID 2283464)
Outline: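 HepaRG, 48 h post-plating; serum-free induction medium; cpd 8-pt, 100 uM top, half-log, 0.5% DMSO, duplicate, 48 h. Readout: ABCC2 mRNA by qRT-PCR, norm. ACTB/GAPDH/POLR2A. Bidirectional fit vs DMSO baseline.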

[5] = read-out: Broad substrate specificity ATP-binding cassette transporter ABCG2 (Homo sapiens) (UniProt Q9UNQ0); test: LTEA_HepaRG_ABCG2: Life Technologies and Expression Analysis (LTEA) Assay for ABC Transporter (ABCG2) using HepaRG (AID 2283465)
Outline: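 Differentiated HepaRG cells in serum-free induction medium were exposed for 48 h, in duplicate, to eight half-log concentrations up to 100 uM in 0.5% DMSO. ABCG2 mRNA was measured by TaqMan qRT-PCR, normalized to ACTB, GAPDH and POLR2A, and fitted bidirectionally versus DMSO.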

[6] = read-out: ATP-citrate lyase (ACLY), ACLY (gene 47); test: LTEA_HepaRG_ACLY: Life Technologies and Expression Analysis (LTEA) Assay for ATP-citrate lyase (ACLY) using HepaRG (AID 2283466)
Outline: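 Differentiated human HepaRG cells in serum-free induction medium exposed 48 h, in duplicate, to eight half-log concentrations from 100 uM top in 0.5% DMSO; ACLY mRNA measured by qRT-PCR, normalized to ACTB, GAPDH, POLR2A, fitted bidirectionally versus DMSO.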

[7] = read-out: Peroxisomal acyl-coenzyme A oxidase 1 (ACOX1) gene, ACOX1 (gene 51); test: LTEA_HepaRG_ACOX1: Life Technologies and Expression Analysis (LTEA) Assay for Peroxisomal acyl-coenzyme A oxidase 1 (ACOX1) gene using HepaRG (AID 2283467)
Outline: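 Differentiated human HepaRG cells were exposed in duplicate for 48 h in serum-free induction medium to eight half-log concentrations up to 100 uM in 0.5% DMSO. ACOX1 mRNA was then quantified by TaqMan qRT-PCR, normalized to ACTB, GAPDH and POLR2A.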

[8] = read-out: Alkaline Phosphatase, Placental (ALPP) gene, ALPP (gene 250); test: LTEA_HepaRG_ALPP: Life Technologies and Expression Analysis (LTEA) Assay for Alkaline Phosphatase, Placental (ALPP) gene using HepaRG (AID 2283468)
Outline: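 HepaRG, 48 h plating then 48 h dosing, serum-free induction medium, 0.5% DMSO. 8 conc, half-log, max 100 uM, duplicates. Endpoint: ALPP transcript by qRT-PCR, housekeeping-normalized; gain or loss fitted vs DMSO.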

[9] = read-out: Bcl-2 (BAD) gene, BAD (gene 572); test: LTEA_HepaRG_BAD: Life Technologies and Expression Analysis (LTEA) Assay for Bcl-2 (BAD) gene using HepaRG (AID 2283469)
Outline: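 Differentiated human HepaRG cells in serum-free induction medium were exposed in duplicate for 48 h to eight concentrations (top 100 uM, half-log steps, 0.5% DMSO). BAD mRNA was quantified by qRT-PCR normalised to ACTB, GAPDH and POLR2A, with bidirectional fitting versus DMSO.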

[10] = read-out: Bcl-2 (BAX) gene, BAX (gene 581); test: LTEA_HepaRG_BAX: Life Technologies and Expression Analysis (LTEA) Assay for Bcl-2 (BAX) gene using HepaRG (AID 2283470)
Outline: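 Differentiated HepaRG cells exposed 48 h in serum-free induction medium, eight half-log concentrations from 100 uM, in duplicate, 0.5% DMSO vehicle. BAX mRNA by TaqMan qRT-PCR, normalised to ACTB, GAPDH and POLR2A.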

[11] = read-out: adenosine kinase (ADK) gene, ADK (gene 132); test: LTEA_HepaRG_ADK: Life Technologies and Expression Analysis (LTEA) Assay for adenosine kinase (ADK) gene using HepaRG (AID 2283471)
Outline: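 Read-out is ADK transcript level measured by qRT-PCR and normalised to three housekeeping genes. Cells are human HepaRG, dosed for 48 h at up to 100 uM in 0.5% DMSO. Gain or loss of signal is fitted against DMSO controls.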

[12] = read-out: Alpha-fetoprotein (AFP) gene, AFP (gene 174); test: LTEA_HepaRG_AFP: Life Technologies and Expression Analysis (LTEA) Assay for Alpha-fetoprotein (AFP) gene using HepaRG (AID 2283472)
Outline: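 Differentiated human HepaRG cells exposed 48 h in serum-free induction medium, 8-point half-log series from 100 uM in 0.5% DMSO, duplicate. AFP mRNA by qRT-PCR, normalized to ACTB, GAPDH, POLR2A; bidirectional fit vs DMSO.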

BCL2L11 (gene 10018) = test: LTEA_HepaRG_BCL2L11: Life Technologies and Expression Analysis (LTEA) Assay for Bcl-2 (BCL2L11) gene using HepaRG (AID 2283473)
Outline: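 Read-out is BCL2L11 transcript level by qRT-PCR, normalized to three housekeeping genes and fitted bidirectionally against 0.5% DMSO vehicle. HepaRG cells received chemicals for 48 h in serum-free induction medium, 100 uM down in half-log dilutions.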

[13] = read-out: Apoptosis regulator Bcl-2 (Homo sapiens) (UniProt P10415); test: LTEA_HepaRG_BCL2: Life Technologies and Expression Analysis (LTEA) Assay for Bcl-2 gene using HepaRG (AID 2283475)
Outline: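 Differentiated human HepaRG cells in serum-free induction medium exposed 48 h, in duplicate, to 8-point half-log series from 100 uM in 0.5% DMSO. BCL2 mRNA by qRT-PCR (TaqMan/Fluidigm), normalized to ACTB, GAPDH, POLR2A; bidirectional fit against DMSO.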

[14] = read-out: Bcl-2 (BID) gene, BID (gene 637); test: LTEA_HepaRG_BID: Life Technologies and Expression Analysis (LTEA) Assay for Bcl-2 (BID) gene using HepaRG (AID 2283476)
Outline: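 Gene expression by qRT-PCR in HepaRG cells after 48 h exposure, duplicate wells, eight half-log concentrations topping at 100 uM in 0.5% DMSO. Normalized to ACTB, GAPDH, POLR2A; bidirectional fitting relative to DMSO.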

Caspase-3 (Homo sapiens) = Caspase-3 (Homo sapiens) (UniProt P42574); test: LTEA_HepaRG_CASP3: Life Technologies and Expression Analysis (LTEA) Assay for cysteine-aspartic acid protease (CASP3) using HepaRG (AID 2283477)
Sequence of Caspase-3 (Homo sapiens) (P42574 whole entry, looked up): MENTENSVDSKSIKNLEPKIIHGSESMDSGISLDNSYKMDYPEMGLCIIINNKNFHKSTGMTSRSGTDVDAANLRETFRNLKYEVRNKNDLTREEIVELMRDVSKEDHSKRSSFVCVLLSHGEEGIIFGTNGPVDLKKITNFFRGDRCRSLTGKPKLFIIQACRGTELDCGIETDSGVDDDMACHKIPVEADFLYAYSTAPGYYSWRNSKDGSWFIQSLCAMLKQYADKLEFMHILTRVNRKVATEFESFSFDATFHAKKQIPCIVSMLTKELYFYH
Outline: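 Read-out is CASP3 mRNA level by TaqMan qRT-PCR in human HepaRG cells after 48 h chemical exposure. Eight half-log concentrations topping at 100 uM were tested in 0.5% DMSO; gain or loss was fitted relative to DMSO.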

[15] = read-out: Cytochrome P450 (CYP24A1), CYP24A1 (gene 1591); test: LTEA_HepaRG_CYP24A1: Life Technologies and Expression Analysis (LTEA) Assay for Cytochrome P450 (CYP24A1) using HepaRG (AID 2283478)
Outline: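 HepaRG, 48 h chemical exposure, 8-pt half-log CRC from 100 uM, 0.5% DMSO vehicle, duplicates. Endpoint: CYP24A1 mRNA by Fluidigm TaqMan qRT-PCR, normalized ACTB/GAPDH/POLR2A; gain/loss fit vs DMSO.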

[16] = read-out: Cytochrome P450 (CYP1A2), CYP1A2 (gene 1544); test: LTEA_HepaRG_CYP1A2: Life Technologies and Expression Analysis (LTEA) Assay for Cytochrome P450 (CYP1A2) using HepaRG (AID 2283479)
Outline: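 CYP1A2 transcript induction or loss, quantified by Fluidigm qRT-PCR against three housekeeping genes, was fitted bidirectionally against 0.5% DMSO controls. Human HepaRG cells received eight half-log concentrations from 100 uM over 48 h.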

[17] = read-out: cysteine-aspartic acid protease (CASP8), CASP8 (gene 841); test: LTEA_HepaRG_CASP8: Life Technologies and Expression Analysis (LTEA) Assay for cysteine-aspartic acid protease (CASP8) using HepaRG (AID 2283480)
Outline: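 Differentiated human HepaRG cells, plated 48 h then switched to serum-free induction medium, were exposed in duplicate for 48 h to 8 half-log concentrations up to 100 uM in 0.5% DMSO. CASP8 mRNA was quantified by qRT-PCR, normalized to ACTB/GAPDH/POLR2A.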

[18] = read-out: Apolipoprotein A-V (APOA5) gene, APOA5 (gene 116519); test: LTEA_HepaRG_APOA5: Life Technologies and Expression Analysis (LTEA) Assay for Apolipoprotein A-V (APOA5) gene using HepaRG (AID 2283474)
Outline: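 Readout is APOA5 transcript level by qRT-PCR on Fluidigm dynamic arrays, normalized to three housekeeping genes. HepaRG cultures received chemicals for 48 h at up to 100 uM (half-log steps, 0.5% DMSO), with gain or loss scored relative to DMSO.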

Measured: AC50

Sequence of Apoptosis regulator Bcl-2 (Homo sapiens) (P10415 whole entry, looked up): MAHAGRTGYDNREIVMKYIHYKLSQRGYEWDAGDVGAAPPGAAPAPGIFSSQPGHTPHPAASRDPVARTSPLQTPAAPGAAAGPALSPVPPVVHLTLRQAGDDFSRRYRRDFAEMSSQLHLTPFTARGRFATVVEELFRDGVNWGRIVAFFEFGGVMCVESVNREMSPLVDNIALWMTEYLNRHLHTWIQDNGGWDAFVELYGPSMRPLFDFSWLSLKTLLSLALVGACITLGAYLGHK
Sequence of Broad substrate specificity ATP-binding cassette transporter ABCG2 (Homo sapiens) (Q9UNQ0 whole entry, looked up): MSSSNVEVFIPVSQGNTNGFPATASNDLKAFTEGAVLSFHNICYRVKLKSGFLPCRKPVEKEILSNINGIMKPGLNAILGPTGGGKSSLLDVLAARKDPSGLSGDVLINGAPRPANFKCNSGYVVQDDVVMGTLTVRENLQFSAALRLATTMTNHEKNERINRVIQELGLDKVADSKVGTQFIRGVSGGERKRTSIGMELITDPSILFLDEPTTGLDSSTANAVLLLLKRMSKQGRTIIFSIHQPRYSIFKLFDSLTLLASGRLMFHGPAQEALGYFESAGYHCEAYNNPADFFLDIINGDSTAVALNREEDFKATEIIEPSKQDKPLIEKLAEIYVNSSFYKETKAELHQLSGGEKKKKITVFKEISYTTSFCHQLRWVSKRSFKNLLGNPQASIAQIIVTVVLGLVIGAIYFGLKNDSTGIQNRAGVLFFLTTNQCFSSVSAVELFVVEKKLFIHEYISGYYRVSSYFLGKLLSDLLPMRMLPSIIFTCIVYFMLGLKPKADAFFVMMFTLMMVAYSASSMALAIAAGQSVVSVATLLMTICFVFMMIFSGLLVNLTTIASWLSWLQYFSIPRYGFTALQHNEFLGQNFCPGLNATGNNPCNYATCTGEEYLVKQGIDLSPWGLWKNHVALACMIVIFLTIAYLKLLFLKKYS

CCCc1cc(=O)[nH]c(=S)[nH]1
inactive: [1] | [2] | [3] | [4] | [5] | [6] | [7] | [8] | [9] | [10] | [11] | [12] | BCL2L11 (gene 10018) | [13] | [14] | Caspase-3 (Homo sapiens) | [15] | [17]
active: [16] 23.7 µM

CC(C)(C)c1cc(O)c(C(C)(C)C)cc1O
active: [2] 73.6 µM | [3] 72.7 µM | [4] 85.9 µM | [7] 77.3 µM | [8] 90.8 µM | [11] 76.7 µM | [12] 77.7 µM | Caspase-3 (Homo sapiens) 79.4 µM | [17] 81.1 µM
inactive: [1] | [5] | [6] | [9] | [10] | BCL2L11 (gene 10018) | [18] | [13]

C=CCOC(=O)c1ccccc1C(=O)OCC=C
inactive: [1] | [2] | [3] | [4] | [5] | [6] | [7] | [8] | [9] | [10] | [11] | [12] | BCL2L11 (gene 10018) | [13] | [14] | Caspase-3 (Homo sapiens) | [15] | [16] | [17]

CC1(C)CC(N=C=O)CC(C)(CN=C=O)C1 (stereo not drawn)
active: [3] 50 µM
inactive: [1] | [2] | [4] | [5] | [6] | [7] | [8] | [9] | [10] | [11] | [12] | BCL2L11 (gene 10018) | [13] | Caspase-3 (Homo sapiens) | [15] | [16] | [17]

Cc1nc(-c2ccc3c(c2)CCN(CCC2CCC(NC(=O)/C=C/c4ccc(F)cc4)CC2)CC3)no1 (stereo not drawn)
inactive: [1] | [2] | [3] | [4] | [5] | [6] | [7] | [8] | [9] | [11] | [12] | BCL2L11 (gene 10018) | [18] | [13] | Caspase-3 (Homo sapiens) | [15] | [16] | [17]

CCOc1ccc2c(c1)C(C)=CC(C)(C)N2
inactive: [1] | [2] | [3] | [4] | [7] | [8] | [9] | [10] | [11] | [18] | [13] | [14] | Caspase-3 (Homo sapiens) | [15] | [17]
active: [5] 1.02 µM | [12] 50 µM | BCL2L11 (gene 10018) 9.92 µM | [16] 13 µM

CCOC(=O)C(C)(C)Oc1ccc(Cl)cc1
inactive: [1] | [2] | [3] | [4] | [5] | [7] | [8] | [9] | [10] | [11] | [12] | BCL2L11 (gene 10018) | [18] | [13] | Caspase-3 (Homo sapiens) | [15] | [16] | [17]
